# Screening data as filed in PubChem.
# Sampled rows, rich in hits. Any-hit rate of the full collection: about 11%.
# Sfp inh – blocks B. subtilis Sfp PPTase activity. Q9F4F7. Biochemical Sfp PPTase activity, qHTS. Potency, µM, inactives show largest response in the series, negative = inhibition, usual class: inhibitors. 3.5% of 310,000 active;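 note: the enzyme is Sfp with the accession as filed and its product quenches rhodamine fluorescence; potency is the fitted concentration of half-maximal effect; 0% = enzyme reaction without inhibitor and -100% = no enzyme wells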
#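 After 15 min at room temperature with compound, 15 nM Sfp received 5 uM rhodamine-CoA plus 12.5 uM BHQ-2-ybbR (50 mM Hepes pH 7.6, 10 mM MgCl2). Rate came from the fluorescence difference over 30 min, ex 525/em 598 nm.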
# G9a block – blocks human histone lysine methyltransferase G9a; Q96KQ7; G9a H3K9 monomethylation, AlphaScreen, 2 h; Potency, µM (highest dose often 102 µM), for the others: at the highest dose activity, negative = inhibition, actives largely listed as inhibitors; 8.8% of 350,000 active; note: potency is the fitted concentration of half-maximal effect; nearly all actives have a fitted effect of over 75% in size
# Target sequence (Q96KQ7 913-1193 limits assumed): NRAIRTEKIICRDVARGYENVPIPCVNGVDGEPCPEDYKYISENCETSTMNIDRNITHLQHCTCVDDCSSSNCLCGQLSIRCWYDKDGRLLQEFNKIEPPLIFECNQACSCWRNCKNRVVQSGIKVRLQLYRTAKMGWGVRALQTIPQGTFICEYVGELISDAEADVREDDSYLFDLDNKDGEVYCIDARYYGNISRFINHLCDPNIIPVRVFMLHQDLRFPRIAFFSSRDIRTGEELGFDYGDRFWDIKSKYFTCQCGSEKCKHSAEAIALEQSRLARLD
#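 Methyltransferase reactions run at room temperature for 2 h (20 nM enzyme, 500 nM biotin-H3K9 peptide, 20 uM SAM) after a 15 min compound preincubation; product detected by AlphaScreen beads and anti-H3K9me1 antibody.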
# Tau fluor counter – counter-screen for tau fibril formation inhibitors. 0.93% of 280,000 active. tau K18 P301L Alexa594 fluorescence, heparin fibrillization. AID 1463. Potency, µM (highest dose often 57.7 µM), for inactives: at the top dose activity change, negative = decrease; note: potency is the fitted concentration of half-maximal effect; nearly all actives have a fitted effect of over 55% in size
#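 Human K18 P301L tau (15 uM unlabeled plus 0.24 uM Alexa 594-labeled, final) in 100 mM sodium acetate pH 7 was mixed with compound and 20 uM heparin and incubated 6 hr at 37 C.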
# Tau FP inhib – inhibitors of human tau fibril formation. P10636. K18 P301L tau heparin fibrillization, Alexa594 FP, 6 h. Potency, µM (series often up to 57.7 µM), for the others: at the top dose activity, negative = inhibition, hits mostly inhibitors. 0.39% of 280,000 active; note: potency is the fitted concentration of half-maximal effect; nearly all actives have a fitted effect of over 55% in size
# Target sequence (P10636 561-689 P618L limits assumed): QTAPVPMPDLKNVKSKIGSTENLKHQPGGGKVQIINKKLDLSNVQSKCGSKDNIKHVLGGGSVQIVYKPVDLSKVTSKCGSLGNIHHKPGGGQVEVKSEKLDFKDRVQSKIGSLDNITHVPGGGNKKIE
#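 Recombinant K18 P301L […], labeled with Alexa 594 at 0.24 uM over 15 uM unlabeled; heparin inducer 20 uM final; 37 C, 6 hr; FP endpoint.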
# FBPA coupling cs – coupling enzyme interference in Giardia aldolase counter-screen; coupling enzyme system counterscreen, AmpLite Red fluorescence; activity change, negative = inhibition, % at 58.2 µM, hits read low; 0.67% of 290,000 active; in the data active = activity change below about -30%
#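 Counterscreen lacking aldolase: glyceraldehyde-3-phosphate coupling-enzyme reagent preincubated 10 min at RT with compound (at 57.5 uM final), then substrate/coupling system with AmpLite Red added; fluorescence read at 525/598 nm after 20 min RT.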
# Tau fibril ThT – blocks human tau fibril formation measured by thioflavin T | P10636 | recombinant tau K18 P301L (four-repeat tau fragment), heparin-induced fibrillization, ThT fluorescence | Potency, µM (series often up to 57.4 µM), inactives show at the top dose activity, negative = inhibition, hits mostly inhibitors | 2.1% of 270,000 active | AID 1460; note: potency is the fitted concentration of half-maximal effect; nearly all actives have a fitted effect of over 55% in size
#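 Heparin-induced fibrillization of the P301L-mutant K18 repeat-domain fragment of human tau was followed by ThT binding in quantitative high-throughput format.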
# * = called active by the depositor; ? = inconclusive; nt = not tested or not shown; [ ] = another dose, or the depositor's remark. Unless noted, calls come from the whole dose curve; as a rule, active = well fitted curve in the direction sought with a large enough effect; inconclusive = small, poorly fitted or top-dose-only effect, or another doubt; inactive = no such curve, though single readings can be large; an effect the other way counts as inactive or inconclusive. Unless noted, % is set by controls: 0 for no effect and ±100 for the full control effect.
SMILES,Sfp inh,G9a block,Tau fluor counter,Tau FP inhib,FBPA coupling cs,Tau fibril ThT
CCOC(=O)c1c(NC(=O)CC)sc(C(=O)NC2CCCC2)c1C,-0.9%,19.2%,nt,nt,1.7,nt
CC(=O)/C(=C/c1ccc(N(C)C)cc1)C(=O)c1ccccc1,10.9%,?,?,6.3%,0.0,17.8µM*
Cc1cccc(C)c1NC(=O)C(NS(=O)(=O)c1ccc2c(c1)CCC(=O)N2)c1ccccc1 (centres undefined),nt,-6.2%[59 µM],-8.1%,3.1%,nt,3.2%
CCCN(CCC)C(=O)Cn1c(=O)n(-c2cccc(C)c2)c(=O)c2c1c1cc(OC)ccc1n2C,nt,7.6%[59 µM],-15.5%,8.4%,nt,-8.2%
COc1cc(NS(=O)(=O)c2ccc(NS(=O)(=O)c3ccccc3)cc2)nc(OC)n1,14.0%,56.2µM*,-0.5%,-4.6%,4.6,3.8%
CCCCC[C@H]1CN(CCCC)C(=O)[C@@H]1CC(=O)NCc1ccc(OC)cc1,12.9%,20.3%,nt,nt,-1.3,nt
CCCCn1c(=O)c2ccccc2n2c(=S)[nH]nc12,?,1.26µM*,nt,nt,2.2,nt
Cc1ccc(NCC(=O)N/N=C/c2cccc(Oc3ccccc3)c2)cc1,14.2%,?,10µM*[quencher],14.6%,-1.8,?
CCOC(=O)C(=O)C1=CN(Cc2ccccc2)C=C(C#N)C1,4.5%,?,nt,nt,-0.7,nt
COc1ccc(OC)c2sc(N3CCN(C(=O)c4ccc([N+](=O)[O-])s4)CC3)nc12,nt,35.5µM*,nt,nt,nt,nt
O=C(c1ccc2c(c1)C(=O)N(CCCO)C2=O)c1ccc2c(c1)C(=O)N(CCCO)C2=O,1.5%,1.8%[12.7 µM],3.2%,5.3%,-0.8,3.4%
COc1ccc(N2Cc3cccc(C(=O)N4CCN(C(=O)c5ccco5)CC4)c3C2=O)cc1,?,44.7µM*,1.6%,8.1%,3.4,-4.2%
CC1CC=C2C(C#N)=C(N)C(C#N)(C#N)C(c3cccs3)C2C1 (centres undefined),-18.0%,39.8µM*,-14.7%,?,-7.4,?
Cn1cc(C(=O)N/N=C/c2ccc(Br)c([N+](=O)[O-])c2)c2ccccc21,6.2%,-19.8%,14.1µM*[quencher],?,0.8,nt
CCN1CCC2(CC1)N=C(c1ccc(F)cc1)C(=S)N2,22.4µM*,11.2µM*,-5.5%,4.9%,-1.3,-15.6%
COc1ccc(CN2CCN(Cc3ccccc3C(F)(F)F)CC2)c(OC)c1,?,44.7µM*,nt,nt,0.0,nt
O=C(Cc1cccs1)NCCSc1c(-c2ccc(Cl)cc2)[nH]c2ccccc12,4.5%,-9.0%,7.08µM*[quencher],-14.3%,-5.9,-14.9%
CC(=O)CCc1oc2ccc(C)cc2c1-c1ccc(C)o1,22.4µM*,16.7%[12.7 µM],-3.6%,5.6%,-0.6,-13.3%
Oc1ccccc1-n1nc2ccc3nonc3c2n1,6.8%,5.9%,-15.7%,-6.6%,2.9,-7.2%
CC(C1CCCC(=O)C1)[N+](=O)[O-] (centres undefined),20.2%,nt,-9.7%,-0.1%,0.1,-9.5%
COc1ccc(Oc2c(-c3ccc(O)cc3O)n[nH]c2C)cc1,13.5%,?,?,11.7%,5.3,-3.1%
COC(=O)C1=C(C)NC(=O)/C1=C\c1cc(C)n(-c2ccccc2)c1C,?,39.8µM*,?,3.8%,-23.0,12.6µM*
COc1ccc(Cl)cc1NC(=O)C/C(C)=N/NC(=O)c1ccc(O)cc1,11.3%,70.8µM*,nt,nt,1.2,nt
O=[N+]([O-])c1ccc(-c2csc(NN=C3CCCC3)n2)cc1,16.0%,50.1µM*,6.7%[2.34 µM],2.1%[2.34 µM],0.0,-1.3%
CCN(CC)c1ccc(S(=O)(=O)N2CCOCC2)cc1NC(=O)CNCc1ccccc1,35.5µM*,?,-15.9%,-2.9%,-13.5,?
CCOC(=O)C(=O)/C(C#N)=C/Nc1ccc(Cl)cc1,1.0%,?,-7.1%,-5.0%,-1.6,-16.9%
CC1(C)S[C@@H]2[C@H](NC(=O)[C@@H](N)c3ccc(O)cc3)C(=O)N2[C@H]1C(=O)O,10.1%,46.8%[21.5 µM],nt,nt,0.7,nt
O=C(Nc1nccs1)c1cn(-c2ccccc2)nc1-c1ccncc1,11.1%,29.4%,-14.1%,-15.7%,3.2,-17.0%
